Our source for the outcome and AC50 values is PubChem BioAssay (EPA / NIEHS).

The structures appear in SMILES notation. Activity calls are given as the source filed them. Rule for the calls: active = hit-call score of the fitted dose curve at least 0.9, where 1 is the maximum; inactive = score below 0.9.

This assay is described as follows: ATG_TGFb_CIS: Attagene CIS-FACTORIAL HepG2 Assay for human Transforming Growth Factor (TGF) (AID 2282967). Particulars: HepG2 Attagene CIS TGFb reporter, mRNA transcription; actives raise or lower the signal. As for the experimental part:
ATG_CIS is a cell-based, multiplexed-readout assay that uses HepG2, a human liver cell line, with measurements taken at 24 hours after chemical dosing in a 24-well plate.ATG_TGFb_CIS is one of 52 assay component(s) measured or calculated from the ATG_CIS assay. It is designed to make measurements of mRNA induction, a form of inducible reporter, as detected with fluorescence intensity signals by Reverse transcription polymerase chain reaction (RT-PCR) and Capillary electrophoresis technology.Data from the assay component ATG_TGFb_CIS was analyzed into 1 assay endpoint. This assay endpoint, ATG_TGFb_CIS, was analyzed with bidirectional fitting relative to DMSO as the negative control and baseline of activity. Using a type of inducible reporter, measures of mRNA for gain or loss-of-signal activity can be used to understand the reporter gene at the transcription factor-level as they relate to the gene TGFB1. Furthermore, this assay endpoint can be referred to as a primary readout, because this assay has produced multiple assay endpoints where this one serves a reporter gene function. To generalize the intended target to other relatable targets, this assay endpoint is annotated to the growth factor intended target family, where the subfamily is transforming growth factor beta.
Human liver HepG2 cells are transiently transfected with multiple reporter transcription units (MRTUs) in 6-well plates using FuGene 6 reagent (Roche; 3 ml FuGene/1 mg DNA). The MRTU constructs are regulated by a cis-regulating element (promoter). […] A major difference between the CIS and TRANS system is that in CIS activities of endogenous TFs are measured, whereas the TRANS assay evaluates changes in activities of exogenous, chimeric NR-Gal4 proteins. […] At the end of 24 hour incubation, total RNA was isolated using TriZol reagent (Invitrogen). The isolated RNA is then reverse-transcribed using oligo(dT) primer and Mo-MLV reverse transcriptase (Invitrogen) with DNAse I (Ambion) treatment for 30 min. The one-tenth of the produced cDNA was amplified by PCR using Taq DNA polymerase (Invitrogen) and two reporter sequence-specific primers. The PCR products were fluorescently labeled by primer extension with 6-arboxyfluorescein (6-FAM) 5'-labeled reporter sequence-specific primer (2 min at 95 C, 20 s at 68 C and 10 min at 72 C) and these products were digested with 5U of HpaI (New England Biolabs) for 2h at 37 C. The fragments were purified using Qiaquick PCR columns (Qiagen), analyzed on an ABI 3130xL genetic analyzer (Applied Biosystems) with peak positions identified by using a set of X-rhodamine (ROX)-labeled MapMarker1000 molecular weight standards (BioVentures). The raw capillary electrophoresis data was processed using Attagraph software (Attagene).
For the molecule `C=CCN(CC=C)CC=C`, the call was inactive.

On to `COc1ccc(OC)c(N=Nc2c(O)ccc3ccccc23)c1`, for which the molecule was classed as inactive. On the same count and under the same terms, the same measure for `CCCCC(CC)COC(=O)c1ccc(O)cc1` (stereo not given): “inactive”; for `Nc1c(S(=O)(=O)O)cc(Br)c2c1C(=O)c1ccccc1C2=O`: “inactive”. Turning to `CCC(=O)OCCOc1ccccc1`, the outcome was inactive. Still for that read-out and setting: then `Cc1cc(=O)oc2cc(N(C)C)ccc12`, with “inactive”; and `CC(C)c1ccccc1O`, with “inactive”.

`COCCOCCOCCO`: the molecule was called inactive.

Turning to `COC(C)(C)CCO`, the outcome was inactive. With `C=CCCCCCCCCCC`, the result was inactive.

In the case of `CN1CCOCC1`, the molecule was classed as inactive. For the molecule `COC(=O)c1ccc([N+](=O)[O-])cc1`, the molecule was classed as inactive.

For the molecule `C#CC(C)N(C)C(=O)Nc1ccc(Cl)cc1` (stereo not given), the outcome was inactive. On the same count and under the same terms, the same measure for `O=C(O)CCCCCCCCC(=O)O`: “inactive”. As to `CS(=O)(=O)c1ccc(Cl)cc1`, the molecule was classed as inactive. On to `CCOC(=O)CN`, for which the result was inactive.

Take `BrCc1cccc(Oc2ccccc2)c1`: the molecule was called inactive. On the same count and under the same terms, then `CCCCCC(C)=O`, with “inactive”; and `COC(=O)Nc1ccc(Cl)c(Cl)c1`, with “inactive”. Same read-out and setting: the same measure for `Nc1c(Cl)cc(Cl)cc1[N+](=O)[O-]`: “inactive”; for `CC1(C)C(=O)N(Cl)C(=O)N1Br`: “inactive”. The same measure, in the same setting: then `Cc1ncc([N+](=O)[O-])n1CCO`, with “inactive”. `C=C(C)C(=O)OCCOC1CC2CC1C1C=CCC21` (stereo not given): the molecule was classed as inactive. On the same count and under the same terms, the same measure for `COc1ccc(CCC(C)=O)cc1`: “inactive”; for `CCCOC(=O)c1c(Cl)c(Cl)c(Cl)c(Cl)c1C(=O)OCCC`: “inactive”.

By AC50 is commonly meant the midpoint of the concentration-response curve, whichever way the signal moves. Regarding `CCOc1ccc(NC(=O)CC(C)O)cc1` (stereo not given), the AC50 is 97.5 nM (active).

For the molecule `CCOC(=O)C(C#N)=C(c1ccccc1)c1ccccc1`, the molecule was classed as inactive. On the same count and under the same terms, then `CC(=O)O[C@@H]1CC2CCC1(C)C2(C)C` (stereo not given in full), with “inactive”. In the case of `CC(C)(C)CC(C)(C)c1ccc(OCCOCC[N+](C)(C)Cc2ccccc2)cc1`, the call was inactive. On the same count and under the same terms, then `COS(=O)(=O)O`, with “inactive”; and `CCCCCCC(CO)CCCC` (stereo not given), with “inactive”. Same read-out and setting: the same measure for `CC(=O)OCCCc1ccccc1`: “inactive”; for `IC(I)I`: “inactive”; for `COC(C)(C)CC(C)=O`: “inactive”.

Turning to `CC1CCC(C(C)C)C(O)C1` (stereo not given), the molecule was classed as inactive. For `COc1ccc(N)c([N+](=O)[O-])c1`, the molecule was called inactive. Still for that read-out and setting: the same measure for `CC/C=C\CC/C=C/CO`: “inactive”; for `Cc1c(Cl)cccc1[N+](=O)[O-]`: “inactive”. For `C=Cc1ccc(C)cc1`, the call was inactive.

With `CC1=CC[C@@]23C[C@@H]1C(C)(C)[C@@H]2CC[C@H]3C`, the molecule was called inactive.
